What all share (test): qHTS profiling for inhibitors of Plasmodium falciparum proliferation (AID 504749); also: nearly all actives have a fitted effect of over 60% in size
Common to all, as to details: P. falciparum in erythrocytes, SYBR Green DNA, 72 h; series mostly up to 28.7 µM

One test deals with DIV14. The gist of the method: (§1)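 SYBR Green fluorescence (ex 485 nm, em 535 nm) reports parasite DNA after 72 h compound exposure of infected red cells at 0.3% parasitemia, 2.5% hematocrit; signal normalized to 0.29 uM artemisinin and vehicle wells.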
The subject of a further test is DIV17. The procedure, abridged: as §1
In the next test the test system is DIV30. The procedure, abridged:
as §1

A further test has as its system Dd2. The gist of the method: as §1
A further test concerns ECU. The procedure, abridged: as §1
The next test concerns FAB9. The gist of the method: as §1
The test system of a further test is GB4. The gist of the method:
as §1

The next test concerns HB3. The procedure, abridged:
as §1

A further test deals with ICS. The gist of the method: as §1
The subject of the next test is JCK. The gist of the method: as §1
In a further test the test system is N140. The gist of the method:
as §1

A further test deals with P93_24. The gist of the method: as §1
Another test deals with P94_40. The gist of the method: as §1
A further test concerns PAD. The procedure, abridged: as §1
In a further test the test system is PC15. The procedure, abridged: as §1
In the next test the test system is PC26. The gist of the method: as §1
The next test has as its system PC49. The gist of the method:
as §1

The next test deals with SC27B. The procedure, abridged: as §1
The test system of the next test is TAB109. The procedure, abridged: as §1
The test system of the next test is TAB113. The gist of the method: as §1

Structures are written as SMILES. Results filed as inconclusive are left out. Active and inactive are the calls of the source. Calls follow the shape of the dose curve; as a rule, active = well fitted inhibition curve with a large enough effect; inconclusive = small, poorly fitted or top-dose-only effect; inactive = flat fitted curve, though single readings scatter.
Potency is read from the fitted curve at half-maximal effect.

Take `O=Cc1ccccc1C=O`: the Potency result with DIV14, with DIV17, in the test with DIV30, in the test on Dd2, in the test with ECU and in the test with FAB9 was “inactive” each time. In addition, the Potency result with GB4, in the test with HB3, with ICS, in the test on JCK, in the test on N140 and in the test on P93_24 was “inactive” in each case. Further, the Potency result in the test with P94_40, in the test with PAD, in the test with PC15, with PC26, in the test on PC49 and with SC27B was “inactive” throughout. Further, the Potency result in the test on TAB109 and in the test with TAB113 was “inactive” throughout.

Consider `OCC(O)CN1CCN(c2ccccc2)CC1` (stereo unspecified), for which the Potency result in the test on DIV14, in the test with DIV17, with DIV30, with Dd2, with ECU and in the test on FAB9 was “inactive” each time. In addition, the Potency entry with GB4, in the test on HB3, in the test with ICS, in the test on JCK, in the test on N140 and with P93_24 was “inactive” in each case. The Potency result in the test on P94_40, in the test with PAD, with PC15, in the test with PC26, in the test with PC49 and in the test on SC27B was “inactive” in each case. The Potency entry in the test on TAB109 and in the test on TAB113 was “inactive” in each case.

`CCCCCCCCCCCCCCCCCCOCC(O)CO` (stereo unspecified): the Potency entry in the test on DIV14, with DIV17, in the test with DIV30, with Dd2, in the test on ECU and with FAB9 was “inactive” throughout. Further, the Potency entry in the test with GB4, with HB3, in the test on ICS, with JCK, with N140 and with P93_24 was “inactive” each time. Further, the Potency entry with P94_40, with PAD, in the test with PC15, in the test on PC26, in the test on PC49 and with SC27B was “inactive” each time. Besides, the Potency entry in the test with TAB109 and in the test with TAB113 was “inactive” throughout.

Turning to `C[C@H](N)[C@H](O)c1cccc(O)c1`, the Potency entry with DIV14, in the test with DIV17, in the test on DIV30, in the test with Dd2, in the test with ECU and with FAB9 was “inactive” each time. Also, the Potency result in the test with GB4, in the test with HB3, in the test with ICS, with JCK, with N140 and in the test on P93_24 was “inactive” in each case. The Potency result in the test with P94_40, in the test with PAD, in the test on PC15, in the test on PC26, in the test with PC49 and in the test on SC27B was “inactive” each time. For the same molecule, the Potency entry with TAB109 and in the test with TAB113 was “inactive” each time.

As to `Cc1cc(CC(=O)O)n(C)c1C(=O)c1ccc(Cl)cc1`, the Potency result in the test with DIV14, with DIV17, with DIV30, with Dd2, with ECU and in the test on FAB9 was “inactive” in each case. Further, the Potency entry in the test on GB4, with HB3, with ICS, with JCK, with N140 and with P93_24 was “inactive” in each case. Besides, the Potency result in the test with P94_40, in the test with PAD, in the test with PC15, in the test on PC26, with PC49 and in the test with SC27B was “inactive” in each case. Moreover, the Potency entry in the test on TAB109 and in the test with TAB113 was “inactive” in each case.

Consider `CC(O)COc1ccccc1` (stereo unspecified), for which the Potency entry with DIV14, in the test with DIV17, in the test on DIV30, in the test on Dd2, in the test on ECU and in the test with FAB9 was “inactive” throughout. For the same molecule, the Potency entry in the test with GB4, with HB3, in the test with ICS, with JCK, with N140 and in the test on P93_24 was “inactive” in each case. The Potency result in the test on P94_40, with PAD, in the test with PC15, in the test with PC26, with PC49 and in the test on SC27B was “inactive” in each case. Further, the Potency result with TAB109 and in the test on TAB113 was “inactive” each time.

In the case of `C[C@](N)(Cc1ccc(O)cc1)C(=O)O`, the Potency result with DIV14, with DIV17, in the test with DIV30, in the test with Dd2, in the test on ECU and with FAB9 was “inactive” in each case. Besides, the Potency result in the test on GB4, with HB3, in the test on ICS, in the test with JCK, in the test on N140 and in the test with P93_24 was “inactive” in each case. Besides, the Potency result with P94_40, in the test with PAD, in the test on PC15, with PC26, in the test with PC49 and in the test with SC27B was “inactive” throughout. Further, the Potency entry with TAB109 and with TAB113 was “inactive” throughout.

For the molecule `O=C1OC(OC(=O)c2cccnc2Nc2cccc(C(F)(F)F)c2)c2ccccc21` (stereo unspecified), the Potency entry in the test with DIV14, with DIV17, in the test on DIV30, with Dd2, with ECU and in the test with FAB9 was “inactive” each time. The Potency result in the test with GB4, in the test on HB3, with ICS, in the test with JCK, with N140 and in the test on P93_24 was “inactive” in each case. The Potency result with P94_40, with PAD, with PC15, with PC26, in the test on PC49 and in the test on SC27B was “inactive” in each case. The Potency entry in the test on TAB109 and in the test on TAB113 was “inactive” in each case.

In the case of `Cc1ncc(COP(=O)(O)O)c(C=O)c1O`, the Potency result in the test on DIV14, in the test with DIV17, in the test on DIV30, with Dd2, in the test with ECU and in the test with FAB9 was “inactive” throughout. In addition, the Potency result in the test on GB4, in the test on HB3, in the test with ICS, in the test with JCK, in the test with N140 and with P93_24 was “inactive” throughout. The Potency entry in the test on P94_40, with PAD, in the test with PC15, in the test with PC26, in the test on PC49 and in the test on SC27B was “inactive” in each case. The Potency result with TAB109 and in the test on TAB113 was “inactive” in each case.

As for `CCCCOc1cc(C(=O)OCCN(CC)CC)ccc1N`, the Potency entry in the test on DIV14, in the test on DIV17, in the test on DIV30, in the test with Dd2, with ECU and with FAB9 was “inactive” throughout. Besides, the Potency result in the test with GB4, with HB3, in the test on ICS, with JCK, with N140 and with P93_24 was “inactive” each time. Also, the Potency entry with P94_40, in the test on PAD, in the test on PC15, with PC26, in the test on PC49 and with SC27B was “inactive” in each case. The Potency result with TAB109 and with TAB113 was “inactive” in each case.

With `O=S(=O)(O)NC1CCCCC1`, the Potency entry with DIV14, in the test with DIV17, in the test with DIV30, in the test on Dd2, in the test with ECU and in the test on FAB9 was “inactive” throughout. Besides, the Potency result with GB4, with HB3, in the test with ICS, in the test with JCK, in the test on N140 and in the test on P93_24 was “inactive” in each case. The Potency entry in the test on P94_40, in the test on PAD, in the test with PC15, with PC26, in the test with PC49 and in the test with SC27B was “inactive” each time. Besides, the Potency entry in the test with TAB109 and in the test on TAB113 was “inactive” throughout.

For `O=C(O)CN1C(=O)c2cccc3cccc(c23)C1=O`, the Potency result in the test on DIV14, in the test with DIV17, with DIV30, in the test with Dd2, in the test on ECU and with FAB9 was “inactive” each time. The Potency result in the test on HB3, in the test with ICS, in the test on JCK, in the test with N140, in the test on PAD and in the test on PC15 was “inactive” each time. Moreover, the Potency entry in the test with PC26, in the test on PC49, in the test with SC27B, in the test on TAB109 and in the test with TAB113 was “inactive” each time.

Regarding `CC(=O)Nc1ccc(/C=N/NC(N)=S)cc1`, the Potency entry with DIV14, in the test with DIV17, in the test with DIV30, in the test with Dd2, in the test with ECU and with FAB9 was “inactive” throughout. The Potency result with GB4, in the test with HB3, in the test on ICS, with JCK, in the test with N140 and in the test with P93_24 was “inactive” each time. The Potency entry with P94_40, in the test with PAD, in the test with PC15, in the test on PC26, in the test on PC49 and in the test on SC27B was “inactive” in each case. In addition, the Potency entry in the test with TAB109 and in the test on TAB113 was “inactive” each time.

`OCCN1CCN(CCCN2c3ccccc3Sc3ccc(Cl)cc32)CC1`: the Potency is 5.73 µM (active) in the test with DIV14; 5.1 µM (active) in the test with DIV17; 3.55 µM (active) in the test on Dd2; 3.16 µM (active) in the test on ECU; 4.55 µM (active) in the test with GB4; 3.98 µM (active) in the test on ICS. Besides, the Potency is 3.55 µM (active) in the test on N140, 2.24 µM (active) in the test on P93_24 and 3.16 µM (active) in the test with PC15. Besides, in the test on DIV30, the Potency entry is “inactive”.

Regarding `CCCCN1CCCC[C@H]1C(=O)Nc1c(C)cccc1C`, the Potency result in the test with DIV14, in the test with DIV17, in the test on DIV30, in the test with Dd2, in the test on ECU and with FAB9 was “inactive” in each case. Moreover, the Potency entry with HB3, in the test with ICS, in the test on JCK, with N140, in the test on P93_24 and in the test with P94_40 was “inactive” in each case. The Potency entry in the test with PAD, in the test on PC15, in the test on PC26, in the test on PC49, with SC27B and with TAB109 was “inactive” throughout. Further, the Potency result in the test on TAB113 is “inactive”.
